Laboratory results: PubChem BioAssay

Assay: compound effects on lung adenocarcinoma cell viability – A549, calcein-AM fluorescence, 48 h, basal, profiling panel (AID 1162); also: test concentration not given here
Conditions: higher = more signal

| SMILES | z-score |
| --- | --- |
| O=C1c2ccccc2[C@](Cc2ccccc2I)(C(=O)NCCN2CCOCC2)[C@H](c2ccc(CO)cc2)N1Cc1ccccc1 | -0.0426 |
| CN(C)CCCCNC(=O)[C@H]1C[C@H]2C(=O)N3CCC[C@H]3C(=O)N2[C@H]1c1ccc(O)cc1 | -0.448 |
| C=C(CCCC)C(=O)CC[C@@H](OC(=O)c1ccccc1-c1ccccc1C(=O)O)c1cccc(OCCO)c1 | 0.78 |
| C=C(C(=O)CC[C@H](OC(=O)c1cccnc1)c1ccc(CO)o1)C(C)C | -0.242 |
| COc1ccc(C#Cc2ccc3c(c2)[C@]2(C(=O)N3)[C@H](C(=O)N3CCc4cc(OC)c(OC)cc4C3)[C@H]3C(=O)O[C@H](c4ccccc4)[C@H](c4ccccc4)N3[C@@H]2c2ccc(O)cc2)cc1 | -0.522 |
| [N-]=[N+]=NCc1ccccc1C[C@@]1(C(=O)N2CCCCC2)N=C(c2ccc(OCCCO)cc2)O[C@@H]1c1ccccc1N=[N+]=[N-] | -0.0222 |
| C=C[C@@H](COC(C)=O)NS(=O)(=O)c1ccc(Br)cc1 | 0.0976 |
| CCOC(=O)C[C@H]1[C@H](OC(=O)c2ccc(-c3ccccc3)cc2)[C@@H](NC(=O)c2ccc3ccccc3c2)c2cc(OCCCO)ccc2N1C(=O)c1ccc2ccccc2n1 | 0.245 |
| CC(C)(C)OC(=O)CC[C@]1(C(=O)NCCN2CCOCC2)N=C(c2ccc(OCCCO)cc2)O[C@H]1c1ccccc1 | 1.01 |
| C=CCOC(=O)[C@@H]1[C@H]2C(=O)O[C@H](c3ccccc3)[C@H](c3ccccc3)N2[C@H](c2ccc(OCCOC(=O)[C@H]3C[C@H]4C(=O)N[C@@H](CC(C)C)C(=O)N4[C@H]3c3ccc(O)cc3)cc2)[C@@]12C(=O)Nc1ccc(I)cc12 | 0.15 |
| O=C(CS)NCCCCCCNC(=O)[C@@H]1C[C@@H]2C(=O)N3CCC[C@H]3C(=O)N2[C@@H]1c1cccc(OCCO)c1 | 2.14 |
| COc1ccccc1CN1C(=O)c2ccccc2[C@@H](C(=O)NC(C)C)[C@@H]1c1ccc(CO)cc1 | 1.66 |
| C=CCOC(=O)[C@@H]1[C@H]2C(=O)O[C@H](c3ccccc3)[C@H](c3ccccc3)N2[C@H](c2ccc(OCCOC(=O)[C@H]3C[C@H]4C(=O)N[C@@H](CCCCNC(C)=O)C(=O)N4[C@H]3c3cccc(OCCO)c3)cc2)[C@@]12C(=O)Nc1ccc(I)cc12 | -0.596 |
| O=C1OCC=C[C@H]2OC34C=CCN(Cn5nnc6ccccc65)C(=O)[C@H]3N(CCCCCCO)C(=O)[C@@H]4[C@@H]12 (stereo not given in full) | -0.4 |
| COC(=O)Cn1c(C(=O)N2CCCC2)cc2c1C[C@H]1CN(C(=O)c3ccccc3)[C@@](Cc3ccc(F)cc3)(C(=O)OC)[C@@H]21 | 1.13 |
| COc1cc(OC)c(C(O)C2C=CC3C(=O)N(c4ccccc4)C(=O)C3N2Nc2ccc(C#N)cc2)cc1Br (stereo not given) | 0.423 |
| COc1ccc([Si](C)(C)[C@@H]2[C@@H](CC(=O)N3CCC[C@H]3CO)O[C@]3(C(=O)N(Cc4ccc(N5C(=O)c6cccc7cccc5c67)cc4)c4ccccc43)[C@H]2C)cc1 | -1.22 |
| CC=CC(O)C1C=CC2C(=O)N(c3ccccc3)C(=O)C2N1Nc1ccccc1 (stereo not given) | 1.04 |

| SMILES | z-score |
| --- | --- |
| CC(C)C(=C=CC[C@@H](O)c1ccccc1OCCO)C[C@@H](O)COCc1ccccc1 | 1.03 |
| CC(C)(C)N1CC=CC23O[C@@H]4C=CCOC(=O)[C@@H]4[C@H]2C(=O)N(CCCO)[C@@H]3C1=O (stereo not given in full) | 0.495 |
| COc1c(C)cc(-c2cc3c(c(-c4ccccc4)n2)[Si](C(C)C)(C(C)C)OC3)cc1C | 0.33 |
| Cc1ccc(S[C@]2(C(=O)NCC(C)C)CC(=O)N(Cc3ccccc3Cl)[C@@H]2c2ccc(CO)cc2I)cc1 | -0.0583 |
| O=C1O[C@@H](c2ccccc2)[C@@H](c2ccccc2)N2[C@@H](c3ccccc3OCCO)[C@]3(C(=O)Nc4ccc(C#CC5=CCCCC5)cc43)[C@@H](C(=O)NC[C@H](O)c3ccccc3)[C@H]12 | -1.37 |
| O=C(O)[C@H](Cc1ccccc1)n1cc(-c2ccccn2)nn1 | -0.529 |
| CC1CC/C=C\[C@H]2OC34C=CCN(CCN5CCOCC5)C(=O)[C@H]3N(CCO)C(=O)[C@@H]4C2C(=O)O1 (stereo not given in full) | -0.507 |
| CCOC(=O)C[C@H]1[C@H](OC(=O)c2ccc(-c3ccccc3)cc2)[C@@H](NC(=O)C2CCCCC2)c2cc(OCCCO)ccc2N1C(=O)c1ccccc1 | -0.28 |
| COCCCNC(=O)[C@@]1(Sc2ccc(C)cc2)CC(=O)N(Cc2cc(C(F)(F)F)cc(C(F)(F)F)c2)[C@@H]1c1ccc(CO)cc1 | 0.285 |
| CCCC[C@@H]1C[C@H]1[C@@H](NC(=O)c1cccnc1)c1ccc(-c2ccccc2)cc1 | -1.42 |
| O=C1O[C@@H](c2ccccc2)[C@@H](c2ccccc2)N2[C@@H](c3ccc(O)cc3)[C@]3(C(=O)Nc4ccc(C#CCCO)cc43)[C@@H](C(=O)Nc3nc4ccccc4s3)[C@H]12 | 1.06 |
| O=C(O)[C@]1(Cc2ccccc2)N=C(c2ccc(OCCCO)cc2)O[C@@H]1c1ccccc1 | 1.07 |
| Cc1ccc(S[C@]2(C(=O)NCc3ccccc3)CC(=O)N(C(C)C)[C@@H]2c2ccc(CO)cc2I)cc1 | -0.897 |
| Cc1ccc(C(C)CC(O)C2C=CC3C(=O)N(c4ccccc4)C(=O)C3N2Nc2ccc(C(C)C)cc2)o1 (stereo not given) | -1.12 |
| C=CC[C@]12N=C(c3ccc(OCCCO)cc3)O[C@H]1c1ccccc1N(C)C2=O | -1.3 |
| C=C(COC)/C(=C/C[C@@H](OC(=O)c1ccncc1)c1ccc(CO)o1)c1cnc2ccccc2c1 | -0.308 |
| O=C1NC(=O)C2C1C=CC(C(O)c1cc(C(F)(F)F)cc(C(F)(F)F)c1)N2Nc1ccc(Cl)cc1Cl (stereo not given) | -3.02 |
